Screening data: PubChem, National Center for Advancing Translational Sciences (NCATS)
Rows were chosen to be rich in hits. Some 1.4% of all compounds tested hit in one or more screens of this group.
p53 reactivation: mutant p53 re-activation in reporter cells. Potency, µM (doses to about 92.2 µM), without a hit: at the highest dose activity change, positive = activation, actives largely listed as activators. H1299 p53-A138V BP100-luciferase reporter, luminescence, 24 h. 0.063% of 320,000 active; also: potency is read from the fitted curve at half-maximal effect; % of control where 0% means no effect; nearly all actives have a fitted effect of over 45% in size
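H1299 (p53-null), stable ts p53-A138V + BP100-Luc; 1000 cells/well, Opti-MEM/10% FBS; cpd 4 pt, 1:5; 24 h, 37 deg C, 5% CO2; detection reagent 10 min RT; luminescence.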
TCR activator: T cell receptor activation | primary human leukocytes, anti-CD3, IL-2 HTRF, 48 h | Potency, µM (highest dose often 9.22 µM), for the others: top-dose activation of IL-2 secretion, hits mostly activators | 330,000 tested, under 10 active | AID 504894; also: % of control where 0% means no effect
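HTRF read-out of IL-2 secretion: europium cryptate donor excited at 320nm, d2 acceptor emission at 665nm. Cells were primary human leukocytes incubated 48 hr with compounds and a-CD3 beads, supplying TCR signal only.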
IL-2 act: activates IL-2 in a cell-based reporter assay; IL-2 activation reporter assay, cell-based qHTS; stimulated with anti-CD3/CD4/CD28 beads; in transgenic mouse T cells; AID 652025; 0.065% of 360,000 active; activation, % (series mostly up to about 46 µM); in the data active = activation above about 50%; inconclusive = mostly about 30% to 49%; also: 0% is about no effect
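Unstimulated transgenic mouse T cells preincubated 60 min with compound, then stimulated with anti-CD3/anti-CD4-coated beads plus anti-CD28 for 18 h at 37 degrees C. IL-2 response read as EGFP and DsRed fluorescence by plate cytometry.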
uPA surface inh: inhibitors of cell surface uPA generation. cell surface uPA generation assay, qHTS. Potency, µM (doses to about 38.3 µM), for inactives: at the top dose activity change, negative = inhibition, most hits filed as inhibitors. 0.31% of 330,000 active; active = well fitted inhibition curve with a large enough effect; inconclusive = small, poorly fitted or top-dose-only effect; inactive = no such curve, though single readings can be large or run the other way; tested in mouse RAW 264.7 cells; also: potency is read from the fitted curve at half-maximal effect; % is scaled to controls: 0 for no effect and ±100 for the full control effect; nearly all actives have a fitted effect of over 55% in size
BRCA1 expr up: increases BRCA1 expression | MCF7-BRCA1-FFLuc reporter, luminescence, 48 h; response scale: scaled: vehicle 0%, 10 µM genistein 100% | Potency, µM (doses to about 46.1 µM), for inactives: top-dose activation, usual class: activators | 1.1% of 380,000 active; also: potency is read from the fitted curve at half-maximal effect; nearly all actives have a fitted effect of over 80% in size
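48 h compound treatment of MCF7-BRCA1-FFLuc cells (phenol-red free MEM, 37 °C), then 15 min with luciferase substrate and luminescence imaging.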
* marks the source's active call; other numbers are inactive results; ? = inconclusive; · = no result shown; [ ] = dose if it differs, or a comment. Unless noted, calls follow the shape of the dose curve; as a rule, active = well fitted curve in the direction sought with a large enough effect; inconclusive = small, poorly fitted or top-dose-only effect, or another doubt; inactive = no such curve, though single readings can be large; an effect the other way counts as inactive or inconclusive.

SMILES	p53 reactivation	TCR activator	IL-2 act	uPA surface inh	BRCA1 expr up
Cc1ccc(Cl)cc1NC(=O)Cn1c(SCC(=O)NCc2ccccc2)nc2ccccc21	·	·	·	·	0.0%
CC(C)(C)c1ccc(C(=O)N2CCC(C(=O)NCC3CCCO3)CC2)cc1 (centres undefined)	23.5%	-1.5%	1.0	2.2%	8.91µM*
COc1ccc(NC(=O)Nc2ccc3oc(C)nc3c2)cc1	3.8%	-3.5%	-3.9	-3.5%	2.82µM*
O=C(NC1=NCCS1)c1ccc(Br)s1	?	-5.5%	-1.0	·	3.16µM*
O=C(Nc1ccc(Cl)cn1)c1ccc(-c2ccc(Cl)c(Cl)c2)o1	·	-4.4%	0.4	0.5%	-74.5%
CN(Cc1ccc(F)cc1)C(=O)CCc1nnc(-c2ccccc2)o1	10.1%	-1.8%	-0.9	1.1%	14.1µM*
COc1cccc(CNCCSc2nnnn2C)c1OCc1ccccc1F	·	·	·	·	0.0%
Cc1cccc(/C=N/NC(=O)NC23CC4CC(CC(C4)C2)C3)n1	10.4%	-3.8%	-3.4	-1.5%	40.2%
CCc1ccccc1Nc1nn2c(=O)c3ccc(C(=O)NC(C)c4ccccc4)cc3nc2s1 (centres undefined)	·	·	·	·	-47.0%
O=C(Nc1ccncc1)C1C(=O)c2ccccc2N(Cc2ccccc2)C1=O (centres undefined)	·	·	·	·	-3.8%
O=C(NCCc1cccs1)C1CC(c2ccc([N+](=O)[O-])cc2)=NO1 (centres undefined)	?	2.4%	0.3	-28.6%	10µM*
CCn1nc(C(=O)NCC(c2cccs2)N2CCOCC2)c2ccccc2c1=O (centres undefined)	-13.7%	-8.2%	-1.3	2.4%	-26.1%
CC1CCN(c2nc3ccc(C(=O)NCCCN4CCCCC4C)cc3s2)CC1 (centres undefined)	·	1.5%	0.9	11.2µM*	0.0%
CN(C)/C=C1\C(=O)N(c2ccc(Cl)cc2)CS1(=O)=O	?	1.1%	0.0	-6.6%	7.94µM*
COC(=O)c1ccc2c(c1)N(CC(=O)Nc1cccc(Cl)c1C)C(=O)c1ccccc1S2	·	·	·	·	-10.4%
COc1cccc(-c2csc(NC(=O)Oc3ccccc3)n2)c1	?	-6.1%	0.9	-2.7%	10µM*
c1ccc(Oc2cc(-c3ccccc3)nc(-c3ccccc3)n2)cc1	10.0%	-0.6%[46.1 µM]	1.5	3.3%	-13.0%
CC[n+]1c(/C=C2\Sc3ccccc3N2C)ccc2cccc(C)c21	0.4%	12.4%	159.9*	·	-75.7%
Cc1c(Cl)cccc1NC(=O)Nc1ccc2snnc2c1	·	·	·	·	-49.9%
Cc1cc(C2=NNC(=NCCc3ccccc3)SC2)c(C)n1CC1CCCO1 (centres undefined)	-0.7%	1.8%	-0.4	-2.5%	46.5%
N=c1n(CC(=O)c2ccc([N+](=O)[O-])cc2)c2ccccc2n1Cc1ccc(Cl)cc1	1.7%	-3.3%[46.1 µM]	64.8*	-0.3%	-58.3%
COc1ccc([C@H]2CC(=O)C=C(c3cc(C=O)ccc3OC)C2)cc1	1.0%	-7.9%	-0.2	6.31µM*	-38.6%
c1coc(-c2nc(-c3ccncc3)no2)c1	?	3.4%	0.1	-5.5%	3.16µM*
COc1cc(-c2noc(-c3ccc(NCC4CCCO4)c([N+](=O)[O-])c3)n2)cc(OC)c1OC (centres undefined)	·	·	·	·	20.1%
Cc1ccc(/C=N/NC(=O)c2cc(C)oc2C)cc1	13.9%	1.1%	2.8	-18.4%	72.5%
SMILES	p53 reactivation	TCR activator	IL-2 act	uPA surface inh	BRCA1 expr up
N#CCCN(C(=O)CSc1ccc2c(c1)OCCO2)c1ccccc1	-2.6%	·	-2.3	-0.8%	3.3%
CCOC(=O)CC(NC(=O)c1cc2cc(Br)cc(OC)c2oc1=O)c1ccc(OC)cc1 (centres undefined)	·	·	·	·	29.1%
Cc1ccc(N2C(=O)CSC23C(=O)N(CC(=O)Nc2ccc(C)cc2C)c2ccccc23)cc1 (centres undefined)	·	·	·	·	-28.0%
O=C(N/N=C/c1ccccn1)NC12CC3CC(CC(C3)C1)C2	16.6%	1.6%	0.6	1.5%	3.98µM*
N#Cc1nc(-c2cccs2)oc1NCCc1ccccc1	?	-3.2%	-0.4	-8.8%	11.2µM*
Cc1ccc(OCCSc2nc3ccccc3n2CC(=O)N2CCOCC2)cc1	·	·	·	·	0.0%
O=C(Nc1ccc(N2CCOCC2)cc1)c1cccc(-n2cnnc2)c1	-7.0%	7.2%	0.9	2.6%	16.6%
CCOC(=O)c1c(NC(=O)C(C)Sc2cn(CCNC(=O)c3ccc(OC)c(OC)c3)c3ccccc23)sc2c1CCC2 (centres undefined)	·	·	·	·	1.3%
Cc1ccc(C)c(OCc2nc3ccccc3[nH]2)c1	10.9%	2.5%	0.3	-2.2%	3.16µM*
CCOc1ccc(NC(=O)CN(C)C(=O)c2cn3ccccc3n2)cc1OCC	1.9%	-0.8%	0.9	-9.0%	3.6%
COc1cc(OC)c(NS(=O)(=O)c2cc(-c3cnc(C)o3)ccc2OC)cc1Cl	·	·	·	·	-49.9%
CCOc1ccc(C(=O)Nc2ccc3nc(N4CCN(CC)CC4)cc(C)c3c2)cc1	-4.5%	-1.4%	-0.1	3.7%	-15.2%
C/C(N)=C(/C#N)C(=O)CSc1nc2ccccc2[nH]1	?	-0.2%	1.0	·	7.94µM*
COc1ccc(Cl)cc1C(=O)NC1=NCCS1	6.8%	7.5%	0.4	3.0%	16.5%
Cc1oc2ncn(CC(C)C)c(=O)c2c1C(=O)Nc1cccc(C(F)(F)F)c1	·	·	·	·	0.0%
CCC(=O)c1ccc(OCC(O)Cn2nnc3ccccc32)cc1 (centres undefined)	20.0%	-1.1%	-3.6	8.1%	10µM*
CN(C)Cc1c(O)ccc2cc(-c3nc4ccccc4n3C)c(=O)oc12	28.3%	-28.3%	-1.2	0.2%	12.6µM*
COc1ccccc1-c1nnc(-c2ccc(C)cc2)o1	·	-5.1%	-3.3	-10.7%	60.2%
Cc1ccc2c(c1)[C@H]1[C@H](CO2)[C@H](c2ccccc2)[C@]2(C)C(=O)Nc3cc(F)ccc3C(=O)N12	-4.4%	3.6%	0.5	7.08µM*	-49.6%
COc1ccc(-c2nnn(Cc3ccccc3F)n2)cc1	?	-0.2%[46.1 µM]	1.1	-2.1%	3.98µM*
Cc1ccc(NCc2nc3ccccc3n2C)cc1	·	4.7%	-0.3	-14.3%	62.1%
COC(=O)c1ccc(COC(=O)CNC(=O)c2ccc(OC)cc2)cc1	?	·	-0.5	11.9%	5.01µM*
CCOc1ccc(CCNC(=O)c2ccc3c(c2)N(Cc2ccccc2F)C(=O)c2ccccc2S3=O)cc1OCC (centres undefined)	·	·	·	·	-29.6%
Cc1cccc(NC(=S)NC(=O)C2CC2)c1	25.1µM*	·	·	·	·
COc1ccc(-n2ccnc(NCCc3ccc(S(N)(=O)=O)cc3)c2=O)cc1	·	·	·	·	0.0%
Cc1cc2[nH]c3c(c[n+](C)c4ccccc34)c2cc1C	-7.3%	5.0%	-0.9	?	-73.4%
COc1cccc(/C=C/c2ccncc2)c1OC	?	0.8%	5.9	-15.1%	3.1%
COc1cccc(NC(=O)Nc2ccc3nsnc3c2)c1	11.0%	-1.1%	-1.5	-5.0%	7.08µM*
CC(/C=N/NC(=O)CSc1ccccn1)=C\c1ccc(C(C)C)cc1	?	0.1%[46.1 µM]	0.8	-2.4%	?
CCC(=O)N1CCc2cc(S(=O)(=O)CCC(=O)NCc3ccccc3Cl)ccc21	·	·	·	·	-5.9%
